Results as given in PubChem BioAssay AID1259343 (VanderVen Lab, College of Veterinary Medicine, Cornell …, 2017).
Hit rate of the full screen: of about 6,200 compounds, about 2,900 (47%) were called active. Rule as the data show it: active = inhibition above about 50%; inactive = the rest. The set was probably picked from earlier hits. The list shows a part of the results.

Experiment: Mycobacterium tuberculosis growth inhibition, primary screen (AID 1259343)
Settings: inhibition: at 10 µM, hits give high values; outcome: 10 uM

| Structure (SMILES) | inhibition |
| --- | --- |
| Cc1ccc(C2=NN(C(=O)CN3CCc4ccccc4C3)C(c3ccccc3C)C2)c(C)c1 (stereo not given) | 40.4% (inactive) |
| Cc1cccc(-c2ncc(CNCCCc3ccccc3)cn2)c1 | 24.1% (inactive) |
| COc1ccc(Oc2ccc(C(=O)NCCN3CCNC3=O)cc2)cc1 | 73.9% (active) |
| COc1cc(C(CC(=O)c2ccc(Cl)cc2)SCCO)cc(OC)c1OC (stereo not given) | 7.8% (inactive) |
| CN=c1scc(-c2ccco2)n1N=Cc1cc(Br)c(O)c(OC)c1 | 82.5% (active) |
| CCCSc1nnnn1-c1ccc(O)cc1 | 55% (active) |
| Cc1[nH]n(-c2ccc(Cl)cc2)c(=O)c1C1=C(c2c[nH]c3ccccc23)C(=O)N(Cc2ccc(F)cc2)C1=O | 61.5% (active) |
| Cc1ccnc(Nc2ccc(NCCNC(=O)Nc3cccc(Cl)c3C)nn2)c1 | 36.1% (inactive) |
| NC(=O)C1CCN(c2ccc(S(=O)(=O)C(F)(F)F)cc2)C1 (stereo not given) | -74.6% (inactive) |
| COC(=O)c1ccccc1NC(=O)c1cc(-c2cccs2)n(C2CCS(=O)(=O)C2)n1 (stereo not given) | 42.9% (inactive) |
| FC(F)Oc1ccc(C2C=C(c3ccccc3)Nc3nnnn32)cc1 (stereo not given) | -55.4% (inactive) |
| O=C(OCC1CC2CCC1C2)C(c1ccccc1)n1cccn1 (stereo not given) | 92.2% (active) |
| Cc1ccc(NC(=O)CSc2nc(CC(=O)NCCC3=CCCCC3)cs2)cc1 | 81.6% (active) |
| Cc1cccc(-c2ccc(NC(=O)C3CCN(C(=O)c4cscn4)CC3)cc2)c1 | 93% (active) |
| Cc1ccc(Cn2nc(C)c(C=c3s/c(=C\C(=O)C(C)(C)C)[nH]c3=O)c2C)cc1 | 9.64% (inactive) |
| O=C(NCC1CC1)N1Cc2ccccc2C(c2ccccc2)C1 (stereo not given) | 8.6% (inactive) |
| CC(O)CNc1ncnc2c1c(-c1ccccc1)cn2-c1ccc(Cl)cc1 (stereo not given) | 99.4% (active) |
| Clc1ccc(-c2nnc(CSc3nncs3)o2)cc1 | 97.2% (active) |
| CC1CC(=O)NN1CC(=O)N1c2ccccc2OCC1c1ccccc1 (stereo not given) | 26.4% (inactive) |
| O=[N+]([O-])c1ccc(C(O)CNC(=S)NCc2ccc3c(c2)OCO3)cc1 (stereo not given) | 89.8% (active) |
| O=C1C(=Cc2ccc(Br)s2)CCc2ccccc21 | 0.54% (inactive) |
| O=C(Cc1cc(-c2cc3ccccc3o2)on1)NCCc1ccccc1 | 6.56% (inactive) |
| CC(C)=CCC1=C(O)c2ccccc2C(=O)C1=O | 101% (active) |
| O=C(Nc1ccc(Oc2ccccc2F)cc1)C1CCN(C(=O)C2CCCO2)CC1 (stereo not given) | inactive |
| Cc1ccc(C#N)cc1S(=O)(=O)Nc1nnc(C(C)C)s1 | 31.9% (inactive) |
| Cc1cc(C)nc(Oc2ccc(Br)cc2Br)n1 | 75.3% (active) |
| CCOc1ccc(C(=O)Nc2cc(C)nn2-c2nc(C)c(CC)c(=O)[nH]2)cc1OCC | -21.9% (inactive) |
| CCOC(=O)c1c(NC(=O)CCl)sc(C(=O)OC)c1CC(=O)OC | -17.1% (inactive) |
| Clc1ccc(OCCOC2OCCOC2OCCOc2ccc(Cl)cc2)cc1 (stereo not given) | 76.8% (active) |
| CCCCCn1c(=O)c2c(nc3n2CC(C)CN3C2CCCCC2)n(C)c1=O (stereo not given) | 92.2% (active) |
